Experimental data published in ChEMBL document CHEMBL1157539, “Thousands of chemical starting points for antimalarial lead identification” (Nature, 2010).

System: Plasmodium falciparum
Assay: GSK_TCMDC: Inhibition of Plasmodium falciparum Dd2 in whole red blood cells, using parasite LDH activity as an index of growth. Test compounds present at 2uM
Assay type: functional

SMILES	Inhibition
Cc1cccc2nc(-c3cccc(-c4cccc(CNCCCN5CCCC5=O)c4)c3)[nH]c12.O=C(O)C(F)(F)F	76%
COc1ccc(C2CCN(CCCCNC(=O)c3ccc(NC(=O)c4ccc(Cl)cc4)cc3)C2)c(OC)c1 (centres undefined)	0%
O=C(Nc1ccccc1N1CCOCC1)c1ncoc1-c1ccccc1C(F)(F)F	60%
COc1ccc2nccc(NC(=O)C3CCC(NCc4cnc(SC)c([N+](=O)[O-])c4)CC3)c2n1.Cl (centres undefined)	44%

System: HepG2
Assay: GSK_TCMDC: Percent inhibition of human HepG2 cell line. Test compounds present at 10uM.
Assay type: functional

SMILES	Inhibition
O=C(O)C(F)(F)F.Oc1ccc(CCNc2nc(NCc3ccccc3-c3cccc(Cl)c3)nc(N3CCNCC3)n2)cc1	15%
Cc1nc(C)c(-c2ccc(Oc3ccc(OC(F)(F)F)cc3)cc2)c(O)c1I	3%
CCCCOP(=O)(COc1ccc(CCN(CC(O)COc2cccc3[nH]c4ccccc4c23)CC(O)COc2cccc3[nH]c4ccccc4c23)cc1)C1CCCCC1 (centres undefined)	7%
OC(CNCc1ccccc1)c1cc(OCc2ccccc2)cc(OCc2ccccc2)c1 (centres undefined)	0%
COc1ccc2nc(C)cc(NC3Cc4ccccc4C3)c2c1.Cl	20%
CN(C)CCNCc1ccc(-c2ccc3c(Nc4ccc(F)cc4Cl)ccnc3c2)o1	31%
COc1ccc2nccc(N3CCC(SCCNS(=O)(=O)c4ccc5c(c4)NC(=O)CS5)C3)c2n1.Cl (centres undefined)	20%
Cc1cccc(CCCNC(=O)CN(c2cccc(C(F)(F)F)c2)S(=O)(=O)c2ccc(C(F)(F)F)cc2)c1	9%
COc1cc(NC(=O)c2sc(-c3ccc(Cl)cc3)cc2NC(=O)c2cccnc2)ccc1OCCN1CCCC1	38%
c1ccc2[nH]c(-c3ccc(-c4ccc(CN5CCC(N6CCCCC6)CC5)cc4)s3)nc2c1	26%
O=C(Nc1cccc(Cl)c1Cl)Nc1ccnc2ccccc12	31%
Cc1cc(N2CCC(NS(=O)(=O)c3ccc(F)cc3)CC2)nc(Nc2cccc(C#N)c2)n1.O=C(O)C(F)(F)F	20%
C=C[C@]1(C)C[C@@H](OC(=O)CSC2CN3CCC2C3)[C@@]2(C)C3C(=O)CC[C@@]3(CC[C@H]2C)[C@@H](C)[C@@H]1O.Cl (some centres undefined)	18%
CC(C)(CNC(=O)C1CCN(CCOCc2ccccc2)CC1)c1nc(-c2ccc(Cl)c(O)c2)c(-c2ccncc2)[nH]1.Cl	11%
CCCN(CCC)CCCN(CCCN(CCC)CCC)c1cc(C)nc(Nc2ccc3cc(Br)ccc3c2)n1.Cl	99%
CS(=O)(=O)CCNCc1cccc(-c2cc3c(Nc4ccc5c(cnn5Cc5ccccc5)c4)ncnc3s2)c1.O=C(O)C(F)(F)F	36%
CN(C)c1ccc(CN2CCC(NC(=O)c3ccc(-c4ccccc4F)s3)CC2)cc1.O=C(O)C(F)(F)F	41%
COc1ccc2nccc(N3CCC(CCNCc4ccc5c(n4)NC(=O)CO5)CC3)c2c1.Cl	22%
CN(C)Cc1ccc(-c2ccc3c(Nc4ccc(Cl)cc4F)ccnc3c2)o1	13%
CCCCCCN1CCC(NCc2ccc(C)cc2)CC1.O=C(O)C(F)(F)F	16%

SMILES	Inhibition
O=C(Nc1ccc(F)c(F)c1)c1ccc(CN2CCCN(Cc3cccc(O)c3)CC2)cc1.O=C(O)C(F)(F)F	43%
Cc1cccc2nc(-c3ccc(-c4cccc(C(=O)NCCN5CCCC5)c4)s3)[nH]c12	22%
CC(=O)Nc1nc(N)c2c(ccc3c2ccn3CC(C)C)n1	66%
Cc1nnc2c(N(C(=O)NCCc3ccccc3)C(=O)NCCc3ccccc3)cc3cc(Cl)ccc3n12	0%
COc1cc(CNCCCCCCNCc2cc(OC)c(OC)c3ccccc23)c2ccccc2c1OC.CS(=O)(=O)O	100%
O=C(Nc1ccnc(N2CC3CC2CN3Cc2cccc(O)c2)c1)c1ccc(F)cc1.O=C(O)C(F)(F)F (centres undefined)	2%
Cc1cc(NC(=O)c2cc(Br)ccc2Cl)n(-c2nc(C)c(C)c(=O)[nH]2)n1	54%
CC(CCCCC(=O)Nc1ccc(C(F)(F)F)cc1)NCC(O)c1cccc(Cl)c1 (centres undefined)	51%
O=C(CCc1cccnc1)Nc1cccc(-c2ccc(-c3nc4cc(C(F)(F)F)ccc4[nH]3)cc2)c1	38%
O=C(O)C(F)(F)F.Oc1ccc(CCNc2nc(NCc3ccccc3-c3ccc(F)cc3)nc(N3CCNCC3)n2)cc1	15%
CCCCCCNc1cc(C)nc(NC(=N)Nc2cccc(C(F)(F)F)c2)n1	44%
Nc1nc(-c2ccc3c(Nc4ccc(F)c(Cl)c4)ccnc3c2)cs1	13%
CCNc1cc(C)nc(Nc2ccc(NC(=O)c3ccccc3Cl)cc2)n1	48%
Cc1cccc2nc(-c3cccc(-c4ccc(CN5CCCC5CN)cc4)c3)[nH]c12.O=C(O)C(F)(F)F (centres undefined)	19%
O=C(Nc1nc(-c2ccccn2)cs1)c1ccc(Br)s1	40%
CC(=O)NCCNc1nccc(N2CCc3ncnc(Nc4ccc(OCc5ccccn5)c(Cl)c4)c3C2)n1	0%
Cc1cccc2nc(-c3cccc(-c4cccc(CNCCCN5CCCC5=O)c4)c3)[nH]c12.O=C(O)C(F)(F)F	9%
COc1ccc(C2CCN(CCCCNC(=O)c3ccc(NC(=O)c4ccc(Cl)cc4)cc3)C2)c(OC)c1 (centres undefined)	18%
O=C(Nc1ccccc1N1CCOCC1)c1ncoc1-c1ccccc1C(F)(F)F	0%
COc1ccc2nccc(NC(=O)C3CCC(NCc4cnc(SC)c([N+](=O)[O-])c4)CC3)c2n1.Cl (centres undefined)	8%
